Measurements from PubChem BioAssay (NCATS).
Values joined by “and” are separate entries in the source; they are usually repeats but may differ in a detail not shown here. Identical values can stand only once. Values without a mark were called inactive. Inconclusive results are not listed. Entries that show only a call come without a potency. Active and inactive are the calls of the source. Calls come from the whole dose curve; as a rule, active = well fitted curve in the direction sought with a large enough effect; inconclusive = small, poorly fitted or top-dose-only effect, or another doubt; inactive = no such curve, though single readings can be large; an effect the other way counts as inactive or inconclusive.

Legend:
[1] = Cellular Toxicity (caspase-3) HepG2 (AID 654); conditions: HepG2 caspase-3 activation, luminescence, 0% = DMSO only, 100% = tamoxifen; series mostly up to 92.2 µM;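 note: cells exposed to compound for 16 hours before reading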
Outline: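 Cells plated 5 hr at 37 °C, compound added, incubated 16 hr at 37 °C. Caspase-Glo 3/7 reagent followed, 20 min at room temperature, then luminescence read. Activation scored as signal increase; AC50 from Hill fit.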

[2] = Cellular Toxicity (caspase-3) Jurkat (AID 655); conditions: Jurkat caspase-3 activation, luminescence; series mostly up to 92.2 µM;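 note: cells exposed to compound for 16 h at 37 °C before reading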; note: potency is the fitted concentration of half-maximal effect
Outline: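 Luminescent Caspase-Glo 3/7 read-out (20 min, room temperature) after 16 h compound treatment at 37 C of 5000 Jurkat cells per well. AC50 derived by Hill-equation fitting, scaled between DMSO basal and 100 uM tamoxifen stimulation.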

[3] = Cellular Toxicity (caspase-3) HUV-EC-C (AID 656); conditions: HUV-EC-C cells, caspase-3 activation (apoptosis), vehicle = 0, 100 µM tamoxifen = 100%; series mostly up to 92.2 µM
Outline: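 Luminescent Caspase-Glo 3/7 readout after 16 h, 37 °C compound exposure of HUV-EC-C endothelial cells, 1000 per well, complete medium. AC50 derived by Hill fitting, with DMSO as baseline and 100 uM tamoxifen as full activation.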

[4] = Cellular Toxicity (caspase-3) BJ (AID 658); conditions: BJ fibroblasts, luminescence; Potency: caspase-3 activation; series mostly up to 91.7 µM; note: potency is the fitted concentration of half-maximal effect
Outline: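 Readout: Caspase-Glo 3/7 luminescence increase in BJ cells after 16 hr treatment at 37 °C. Staurosporine and tamoxifen served as positive controls; AC50 values came from Hill modelling of data normalized to DMSO and 10 uM staurosporine.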

[5] = Cellular Toxicity (caspase-3) MRC-5 (AID 659); conditions: MRC-5 cells, luminescence, normalized: DMSO 0%, 10 µM staurosporine 100%; series mostly up to 91.7 µM
Outline: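 Concentration-dependent caspase 3/7 activation is measured in human normal lung fibroblasts (MRC-5) following 16-hour treatment. AC50 values come from standard Hill-equation modeling of luminescence normalized to DMSO and 10 uM staurosporine.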

[6] = Cellular Toxicity (caspase-3) Mesangial (AID 660); conditions: mesangial cells, normalized: DMSO 0%, 100 µM tamoxifen 100%; series mostly up to 91.7 µM;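 note: combined caspase 3 and 7 activity read by Caspase-Glo luminescence; cells exposed to compound for 16 h before the caspase read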
Outline: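 Mesangial cells, 1000/well, 5 h settle at 37 °C; compound 16 h, 37 °C; Caspase-Glo 3/7 reagent 20 min RT; luminescence. Norm.: DMSO = 0%, tamoxifen 100 uM = 100%. AC50, Hill fit.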

[7] = Cellular Toxicity (caspase-3) SK-N-SH (AID 661); conditions: SK-N-SH caspase-3 activation, qHTS; caspase-3 activation: at 91.7 µM (top of the series), DMSO as zero, staurosporine as full; note: potency is the fitted concentration of half-maximal effect
Outline: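 Human neuroblastoma SK-N-SH, 1500 cells/well, 5 hr pre-incubation, then compound 16 hr, 37 °C. Caspase-Glo 3/7 reagent, 1 hr RT, luminescence. Norm. to DMSO/10 uM staurosporine; Hill-fit AC50.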

[8] = Cellular Toxicity (caspase-3) Hek293 (AID 664); conditions: HEK293 caspase-3 activation, DMSO = 0%, 100 µM tamoxifen = 100%; at 92.2 µM (top of the series);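 note: cells exposed to compound for 16 h at 37 °C before readout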
Outline: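 Cells plated, 5 hr at 37 °C; compounds added; 16 hr at 37 °C; Caspase-Glo 3/7 reagent, 20 min RT; luminescence read. Activation expressed relative to DMSO and 100 uM tamoxifen, AC50 by Hill model.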

[9] = Cellular Toxicity (caspase-3) N2a (AID 665); conditions: N2a cells, luminescence, normalized: DMSO 0%, 10 µM staurosporine 100%; series mostly up to 92.2 µM;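 note: compound exposure lasted 16 h at 37 °C before readout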
Outline: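 N2a cells, 1500/well, 5 h settle at 37 °C; cpd 16 h, 37 °C; Caspase-Glo 3/7, 1 h RT; luminescence. Norm: DMSO = 0, 10 uM staurosporine = 100%. AC50, Hill fit.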

[10] = Cellular Toxicity (caspase-3) NIH 3T3 (AID 666); conditions: NIH 3T3 caspase-3 activation, apoptosis/toxicity, 0% DMSO, 100% is 100 µM tamoxifen; series mostly up to 92.2 µM;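 note: caspase signal read after 16 h compound exposure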
Outline: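 Luminescence from aminoluciferin released by caspase-3/7 cleavage of a peptide substrate served as read-out. Mouse fibroblast NIH 3T3 cells were exposed to compounds over a concentration range for 16 hours, and AC50 values came from standard Hill modelling.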

Structure (SMILES)	outcome [1]	Potency [2]	outcome [3]	Potency [4]	outcome [5]	outcome [6]	Potency [7]	caspase-3 activation [8]	outcome [9]	outcome [10]	caspase-3 activation [7]
CC/C=C\C/C=C\C/C=C\CCCCCCCC(=O)O	inactive	inactive	inactive	inactive	inactive	inactive	inactive	0.606%	inactive	inactive	–
CCCCC	inactive	inactive	inactive	inactive	inactive	inactive	inactive	2.68%	inactive	inactive	–
Nc1ncnc2c1ncn2[C@H]1CC[C@@H](CO)O1	inactive	–	inactive	inactive	inactive	inactive	inactive	2.37%	inactive	inactive	–
NC(N)=O	inactive	inactive	inactive	inactive	inactive	inactive	inactive	1.05%	inactive	inactive	–
COC(=O)c1ccccc1O	inactive	inactive	inactive	inactive	inactive	inactive	inactive	0.0886%	inactive	inactive	–
OB(O)O	inactive	inactive	inactive	inactive	inactive	inactive	inactive	-1.81%	inactive	inactive	–
CC1=CCC2CC1C2(C)C (stereo unspecified)	inactive	inactive	inactive	inactive	inactive	inactive	inactive	0.916%	inactive	inactive	–
O=P(O)(O)O	inactive	inactive	inactive	inactive	inactive	inactive	inactive	-0.448%	inactive	inactive	–
CO	inactive	inactive	inactive	inactive	inactive	inactive	inactive	-0.124%	inactive	inactive	–
CCOC(C)OCC	inactive	inactive	inactive	inactive	inactive	inactive	inactive	0.677%	inactive	inactive	–
Nc1nccs1	inactive	inactive	inactive	inactive	inactive	inactive	inactive	0.166%	inactive	inactive	–
CC(C)(C)CC(C)(C)c1ccc(OCCO)cc1	inactive	inactive	inactive	inactive	inactive	inactive	inactive	5.17%	inactive	inactive	–
OCC(O)CO	inactive	inactive	inactive	inactive	inactive	inactive	inactive	3.75% and 1.59%	inactive	inactive	–
CC1=CC(=O)NS(=O)(=O)O1	inactive	inactive	inactive	inactive	inactive	inactive	inactive	-2.78%	inactive	inactive	–
C[C@H](CCC(=O)O)[C@H]1CC[C@H]2[C@@H]3CC[C@@H]4C[C@H](O)CC[C@]4(C)[C@H]3C[C@H](O)[C@]12C	inactive	inactive	inactive	inactive	inactive	inactive	inactive	-1.48%	inactive	inactive	–
O.O.O.O.O.O.O.O=S(=O)([O-])[O-].[Co+2]	inactive	inactive	inactive	inactive	inactive	inactive	inactive	-1.13%	inactive	inactive	–
Oc1cccc(O)c1O	inactive	inactive	inactive	inactive	inactive	inactive	inactive	1.35%	inactive	inactive	–
Cc1ccc(S(=O)(=O)O)cc1C	inactive	inactive	inactive	inactive	inactive	inactive	inactive	0.165%	inactive	inactive	–
C[C@H](CCC(=O)O)[C@H]1CC[C@H]2[C@@H]3[C@H](O)C[C@@H]4C[C@H](O)CC[C@]4(C)[C@H]3C[C@H](O)[C@]12C	inactive	inactive	inactive	inactive	inactive	inactive	inactive	-0.41%	inactive	inactive	–

Structure (SMILES)	outcome [1]	Potency [2]	outcome [3]	Potency [4]	outcome [5]	outcome [6]	Potency [7]	caspase-3 activation [8]	outcome [9]	outcome [10]	caspase-3 activation [7]
Cc1ncc[nH]1	inactive	inactive	inactive	inactive	inactive	inactive	inactive	-0.913%	inactive	inactive	–
CCCCO	inactive	inactive	inactive	inactive	inactive	inactive	inactive	0.832% and 0.952%	inactive	inactive	–
ClC(Cl)Cl	inactive	inactive	inactive	inactive	inactive	inactive	inactive	0.0594%	inactive	inactive	–
CO/N=C(/C(=O)N[C@@H]1C(=O)N2C(C(=O)O)=C(COC(N)=O)CS[C@H]12)c1ccco1	inactive	inactive	inactive	inactive	inactive	inactive	inactive	0.731%	inactive	inactive	–
O=c1n(CC2CO2)c(=O)n(CC2CO2)c(=O)n1CC1CO1 (stereo unspecified)	inactive	–	inactive	inactive	inactive	inactive	15.8 µM (active)	3.19%	inactive	inactive	–
C[C@H]1O[C@@H](O[C@H]2[C@@H](O)C[C@H](O[C@H]3[C@@H](O)C[C@H](O[C@H]4CC[C@@]5(C)[C@H](CC[C@@H]6[C@@H]5C[C@@H](O)[C@]5(C)[C@@H](C7=CC(=O)OC7)CC[C@]65O)C4)O[C@@H]3C)O[C@@H]2C)C[C@H](O)[C@@H]1O	inactive	0.0126 µM (active)	inactive	inactive	inactive	inactive	inactive	-3.59%	inactive	inactive	–
c1ccc2ccccc2c1	inactive	inactive	inactive	inactive	inactive	inactive	inactive	-0.432%	inactive	inactive	–
CC(C)O	inactive	inactive	inactive	inactive	inactive	inactive	inactive	1.95%	inactive	inactive	–
C=C1C(CCl)(CCl)C2(Cl)C(Cl)C(Cl)C1(Cl)C2(Cl)Cl (stereo unspecified)	inactive	–	–	63.1 µM (active)	–	–	–	252% (active)	–	inactive	90.5% (active)
CC[C@H]1OC(=O)[C@H](C)[C@@H](O[C@H]2C[C@@](C)(OC)[C@@H](O)[C@H](C)O2)[C@H](C)[C@@H](O[C@@H]2O[C@H](C)C[C@H](N(C)C)[C@H]2O)[C@](C)(O)C[C@@H](C)CN(C)[C@H](C)[C@@H](O)[C@]1(C)O	inactive	inactive	inactive	inactive	inactive	inactive	–	0.727%	inactive	inactive	–
Nc1ccc(N=Nc2ccccc2)c(N)n1	inactive	inactive	inactive	inactive	inactive	inactive	inactive	-7.28%	inactive	–	–
Oc1ccc(/C=C/c2cc(O)cc(O)c2)cc1	inactive	inactive	inactive	inactive	inactive	inactive	inactive	-7.92%	inactive	inactive	–
[O-][N+](=Nc1ccccc1)c1ccccc1	inactive	inactive	inactive	inactive	inactive	inactive	inactive	0.871%	inactive	inactive	–
OCl	inactive	inactive	inactive	inactive	inactive	inactive	inactive	2.43%	inactive	inactive	–
NCCN	inactive	inactive	inactive	inactive	inactive	inactive	inactive	0.975%	inactive	inactive	–
OCc1ccccc1	inactive	inactive	inactive	inactive	inactive	inactive	inactive	-0.432%	inactive	inactive	–
C/C=C/C=C/C(=O)O	inactive	inactive	inactive	inactive	inactive	inactive	inactive	-0.294%	inactive	inactive	–
OC[C@H]1O[C@@H]2O[C@H]3[C@H](O)[C@@H](O)[C@@H](O[C@H]4[C@H](O)[C@@H](O)[C@@H](O[C@H]5[C@H](O)[C@@H](O)[C@@H](O[C@H]6[C@H](O)[C@@H](O)[C@@H](O[C@H]7[C@H](O)[C@@H](O)[C@@H](O[C@H]1[C@H](O)[C@H]2O)O[C@@H]7CO)O[C@@H]6CO)O[C@@H]5CO)O[C@@H]4CO)O[C@@H]3CO	inactive	inactive	inactive	inactive	inactive	inactive	inactive	0.542%	inactive	inactive	–
